Screen size: about 310,000 compounds; about 14,000 (4.5%) showed an effect of 50% or more. The effect is printed as a negative number. Only a selection was taken, and strong results are over-represented in it overall.
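Also: peak tail current of the secondary pulse compared with the same well before compound.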

Sequence of human ether-à-go-go-related gene (hERG) potassium channel (Q12809 whole entry, looked up): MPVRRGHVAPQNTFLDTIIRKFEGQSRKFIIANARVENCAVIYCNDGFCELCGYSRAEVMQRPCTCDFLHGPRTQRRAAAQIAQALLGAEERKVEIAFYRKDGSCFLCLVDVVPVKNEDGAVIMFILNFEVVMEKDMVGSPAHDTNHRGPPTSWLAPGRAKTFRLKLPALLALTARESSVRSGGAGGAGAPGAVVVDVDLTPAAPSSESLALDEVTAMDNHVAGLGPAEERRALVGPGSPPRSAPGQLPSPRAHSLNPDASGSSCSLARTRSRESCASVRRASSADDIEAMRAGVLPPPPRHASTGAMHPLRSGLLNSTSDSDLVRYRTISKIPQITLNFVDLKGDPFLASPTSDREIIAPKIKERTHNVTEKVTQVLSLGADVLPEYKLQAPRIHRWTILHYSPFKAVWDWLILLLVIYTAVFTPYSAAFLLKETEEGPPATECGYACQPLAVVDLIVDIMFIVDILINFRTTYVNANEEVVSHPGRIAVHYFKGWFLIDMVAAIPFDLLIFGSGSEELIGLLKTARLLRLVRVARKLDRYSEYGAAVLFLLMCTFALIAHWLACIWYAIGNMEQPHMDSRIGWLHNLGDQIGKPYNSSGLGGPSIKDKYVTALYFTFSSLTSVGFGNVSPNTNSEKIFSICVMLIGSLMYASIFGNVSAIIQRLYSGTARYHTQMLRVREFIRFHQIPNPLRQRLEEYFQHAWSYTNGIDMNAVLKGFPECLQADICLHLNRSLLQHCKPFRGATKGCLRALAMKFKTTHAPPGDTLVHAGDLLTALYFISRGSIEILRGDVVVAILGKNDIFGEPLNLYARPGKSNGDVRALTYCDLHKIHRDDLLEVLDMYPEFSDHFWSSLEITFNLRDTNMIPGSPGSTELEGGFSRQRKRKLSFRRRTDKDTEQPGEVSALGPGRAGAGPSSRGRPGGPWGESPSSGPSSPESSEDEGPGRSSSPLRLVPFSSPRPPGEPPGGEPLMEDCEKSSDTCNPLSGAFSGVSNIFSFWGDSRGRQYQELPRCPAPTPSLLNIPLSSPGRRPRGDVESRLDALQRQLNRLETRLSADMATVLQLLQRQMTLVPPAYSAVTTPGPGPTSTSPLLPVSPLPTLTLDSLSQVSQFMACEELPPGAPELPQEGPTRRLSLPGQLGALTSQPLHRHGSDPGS

The test addresses human ether-à-go-go-related gene (hERG) potassium channel (human, UniProt Q12809). Description: primary screen, population patch clamp on CHO cells stably expressing hERG; higher = less effect of the substance.
With `CC1=C(C(=O)Nc2ccccc2C(=O)NCCCOC(C)C)SCCO1`, the “hERG current change (%, negative = inhibition) at 10uM” value was 14%.
Take `O=C(Nc1cccc(Cl)c1)OCc1cn(-c2ccc(Cl)cc2)nn1`: the “hERG current change (%, negative = inhibition) at 10uM” value stood at 1.69%.
Regarding `O=C(NNC1=C(C(=O)C(F)(F)F)CCC1)c1cccc(Cl)c1`, the “hERG current change (%, negative = inhibition) at 10uM” value is reported as 7.77%.
Then `COc1ccc2c(C(=O)CN(C)C3CCCCC3)c[nH]c2c1`, with 9.09%; and `CCOC(=O)N1CCC(n2c(SCC(=O)NCCc3ccc(S(N)(=O)=O)cc3)nc3ccccc3c2=O)CC1`, with 21%; and `Cc1ccc(CCn2c3c(c4ccccc42)CN(C)CC3)cn1`, with -3.74%.
For `Cc1ccc(-c2nc(N)n(S(C)(=O)=O)n2)cc1`, the “hERG current change (%, negative = inhibition) at 10uM” value is given as 7.05%.
For the molecule `COc1ccccc1Oc1ccccc1C(=O)O`, the “hERG current change (%, negative = inhibition) at 10uM” value was 0.941%.
In the case of `NCCNc1ccc2nnnn2n1`, the “hERG current change (%, negative = inhibition) at 10uM” value turned out to be 38.7%.
Then `O=C(NCc1ccco1)C1CC(=O)N(c2ccc(O)cc2)C1` (stereo not drawn), with -10.2%; and `CCOc1cccc(OCCOCCN(C)Cc2ccccc2)c1`, with -49.3%; and `NC(=O)CCC(=O)N1CCCC(C(=O)c2ccc(C(F)(F)F)cc2)C1` (stereo not drawn), with 1%.
As for `O=c1cccc2n1CC1CC2CN(c2ncnc3c2cnn3-c2ccccc2)C1` (stereo not drawn), the “hERG current change (%, negative = inhibition) at 10uM” value was -30%.
The figure for `CCn1ccnc1CN(C)Cc1c(C(=O)N2C[C@@H](C)O[C@@H](C)C2)nc2ccc(Cl)cn12` is 11.6%; for `CCn1c(N2CCN(C(=O)/C=C/c3ccccc3)CC2)nc2ccccc21` it is -80.8%.
The figure for `CC1CCCC(C)N1C(=C(Cl)Cl)C(=C1SCCS1)[N+](=O)[O-]` (stereo not drawn) is 16.7%.
Then `O=CN1CCN(S(=O)(=O)c2ccc(Cl)c(C(=O)O)c2)CC1`, with -2.45%; and `O=C(CO/N=C/c1ccc(OC(F)F)cc1)NCc1cccs1`, with -62.6%.
In the case of `CCc1nnc(NC(=O)CCC(=O)N2CCN(CCOc3ccc(C)cc3)CC2)s1`, the “hERG current change (%, negative = inhibition) at 10uM” value is on record as -20.2%.
Take `CC(=O)Nc1ccccc1NC(=O)c1ccc(C)cc1C`: the “hERG current change (%, negative = inhibition) at 10uM” value turned out to be 23.7%.
As for `O=C(Cn1cncn1)NCc1cccc(OC(F)F)c1`, the “hERG current change (%, negative = inhibition) at 10uM” value was 7.23%.
As to `Fc1ccc(/C=N/Nc2nccnc2Cl)cc1`, the “hERG current change (%, negative = inhibition) at 10uM” value stood at 9.05%.
As for `CN(C)S(=O)(=O)N1CCN(CC(O)COc2ccc(C(=O)c3ccccc3)cc2)CC1` (stereo not drawn), the “hERG current change (%, negative = inhibition) at 10uM” value is on record as -70.2%.
Then `O=C(CC12CC3CC(CC(C3)C1)C2)Nc1cccc2ncccc12`, with -23%; and `CCC1CCCCN1C(=O)C(=O)c1cn(CC(=O)N(CC)CC)c2ccccc12` (stereo not drawn), with 21%.
The figure for `Oc1c(CN2CCOCC2)cc(-c2ccccc2)cc1CN1CCOCC1` is -12.7%; for `Cc1nnc(SCC(=O)N(Cc2ccccc2)C(C)C)n1-c1ccccc1` it is -5.28%.
The figure for `C=CCC1(CC=C)CCCN1C(=O)C1CCC(=O)N(CCc2ccc(OC)cc2)C1` (stereo not drawn) is -18.6%; for `O=C(N/N=C/c1ccccn1)C(O)c1ccccc1` (stereo not drawn) it is 9.82%; for `COc1ccc(OCC(=O)N2CCN(c3nnc(-c4ccc(C)cc4)c4ccccc34)CC2)cc1` it is -44.9%.
Take `COC1CCN(C(=O)c2cc(COc3ccc(-n4cncn4)cc3)on2)CC1`: the “hERG current change (%, negative = inhibition) at 10uM” value stood at -18.6%.
The figure for `Cc1c(NC(=O)CSc2nnc3c4ccccc4n(CCc4ccccc4)c3n2)c(=O)n(-c2ccccc2)n1C` is -27.2%; for `CCOc1ccc(S(=O)(=O)Nc2cccc(OC)c2)cc1` it is -25%.
In the case of `CCCCN(CCCNC(=O)C1CCN(S(=O)(=O)CC)CC1)c1ccccc1`, the “hERG current change (%, negative = inhibition) at 10uM” value is given as -51.1%.
Then `O=C(NC1CCCCC1)C(c1cccs1)N(C(=O)Cc1c[nH]c2ccccc12)c1ccc(F)cc1` (stereo not drawn), with 14.7%.
The figure for `O=C(CN1CCN(C(=O)C2CCCO2)CC1)Nc1cc(Cl)ccc1Cl` (stereo not drawn) is -61.9%; for `O=C(O)CCSc1nnc(SCC(=O)NCC(F)(F)F)s1` it is 7.55%.
As for `CCCN(CCC)CC(O)COc1ccc([N+](=O)[O-])cc1` (stereo not drawn), the “hERG current change (%, negative = inhibition) at 10uM” value is on record as -77.1%.
`COc1ccc(CCn2c(=N)c(C(=O)NCC3CCCO3)cc3c(=O)n4cccc(C)c4nc32)cc1` (stereo not drawn): the “hERG current change (%, negative = inhibition) at 10uM” value is given as -79.7%.
Then `CC(=O)c1cc2c(cc1NC(=O)c1cnc(C)cn1)OCO2`, with 4.22%.
On to `Cc1ccc(CNC(=O)Nc2ccccc2)n1C`, for which the “hERG current change (%, negative = inhibition) at 10uM” value stood at 12.3%.
Consider `COc1ccccc1N/C(=N/S(=O)(=O)c1ccc(C)cc1)c1ccccc1`, for which the “hERG current change (%, negative = inhibition) at 10uM” value turned out to be -31%.
Then `N#Cc1ccc(COC(=O)c2cnc(Cl)c(Cl)c2)cc1`, with 8.12%; and `OCC1(Cc2cccc(C(F)(F)F)c2)CCN(Cc2cc(F)cc(F)c2)CC1`, with -43.4%; and `CCC(Oc1ccccc1)C(=O)NCCOC` (stereo not drawn), with -8.48%.
For the molecule `CN(CC(=O)Nc1ccc(OC(F)(F)F)cc1)C1CCCCC1.Cl`, the “hERG current change (%, negative = inhibition) at 10uM” value is reported as -61.6%.
Then `COc1ccc(NC(=O)c2ccc(COc3ccccc3)o2)c(OC)c1`, with -7.06%; and `O=C(Cc1cccs1)N1CCCC(c2nc3c(nnn3Cc3cccc(Cl)c3)c(=O)[nH]2)C1` (stereo not drawn), with -55.6%; and `CCOC(=O)c1c(NCc2ccc3c(c2)OCO3)c2ccccc2[nH]c1=O`, with -10.8%.
In the case of `O=C(NCCCN1CCN(c2ccc(F)cc2)CC1)Nc1ccc([N+](=O)[O-])cc1`, the “hERG current change (%, negative = inhibition) at 10uM” value was -73.9%.
The figure for `C/C(CC(=O)Nc1ccccc1Cl)=N\NC(=O)C(=O)NCCO` is 6.65%.
Consider `CCOC(=O)C1CCN(C(=O)c2cc3c(s2)-c2ccccc2OC3)CC1`, for which the “hERG current change (%, negative = inhibition) at 10uM” value is -38.9%.
Then `O=C(c1cccc(F)c1)N1CCc2ccccc2C1`, with -7.14%; and `O=[N+]([O-])c1cc(CS(=O)(=O)Oc2ccc(Cl)cc2)c(O)c([N+](=O)[O-])c1`, with 15.1%; and `Fc1ccc(-c2cc(C(F)(F)F)nc(N3CCCCC3)n2)cc1`, with 19.5%.
With `CCCc1nc(C)cc(N2CCN(c3ccccc3)CC2)n1.Cl`, the “hERG current change (%, negative = inhibition) at 10uM” value is on record as -51.7%.
The figure for `CCOc1ccc2ncc(S(=O)(=O)c3ccccc3)c(N3CCN(c4ccccc4)CC3)c2c1` is -2.21%; for `Cc1ccc(S(=O)(=O)N2CCCC2CNC(=O)c2ccccc2)cc1` (stereo not drawn) it is -9.34%.
The figure for `COc1ccc(Nc2c3ccccc3nc3ccccc23)cc1` is -69.6%; for `COc1ccccc1C1CCN(Cc2ccccc2Cl)CC1` it is -3.3%.

Source of the values: article PMC4336329 (PLoS ONE, 2015).
